# Assay results as given in PubChem BioAssay (EPA / NIEHS).
# Results filed as inconclusive are left out. Calls of active or inactive are those of the source. Rule for the calls, unless noted: active = hit-call score of the fitted dose curve at least 0.9, where 1 is the maximum; inconclusive = response in the unintended direction; inactive = score below 0.9.
# How the values were obtained:
# [1] = STM_H9_OrnithineISnorm_perc: Stemina devTOX quickPredict H9 human embryonic stem cell (hESC)-based Assay for Ornithine (ORN) Metabolite Biomarker, Normalized (AID 2283712; active = hit-call score of the fitted dose curve at least 0.9, where 1 is the maximum; inactive = score below 0.9;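 note: ornithine released into spent medium during last day measured by mass spectrometry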)
# How it was run: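 H9 human embryonic stem cells kept pluripotent receive test chemical over 72 h, refreshed daily by media exchange. Media from the closing 24 h is deproteinized and analysed by UPLC-HRMS on an amide column; ornithine signal is scaled to labelled standard and vehicle.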
# [2] = STM_H9_CystineISnorm_perc: Stemina devTOX quickPredict H9 human embryonic stem cell (hESC)-based Assay for Cystine (CYSS) Metabolite Biomarker, Normalized (AID 2283713; active = hit-call score of the fitted dose curve at least 0.9, where 1 is the maximum; inactive = score below 0.9)
# How it was run: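 H9 hESC, pluripotent; compound 72h, re-dosed q24h with medium change. Last-24h medium → 40% acetonitrile deproteinization → UPLC-HRMS. CYSS area / C13-CYSS standard, then % of 0.1% DMSO median.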
# [3] = ACEA_AR_agonist_AUC_viability: ACEA Biosciences xCELLigence Real-Time Cell Analysis on Androgen Receptor Agonism for Viability (AID 2283775);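 for AC50: viability read 80 hours after compound addition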
# How it was run: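 Real-time impedance tracking of 22Rv1 growth, readings every 5 min for 5 h then hourly; area-under-curve viability endpoint at 80 hours, relative to DMSO. Compounds at eight concentrations, 1:4 steps, top 100 uM, n = 2.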
# [4] = ACEA_AR_antagonist_AUC_viability: ACEA Biosciences xCELLigence Real-Time Cell Analysis on Androgen Receptor Antagonism for Viability (AID 2283776);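 note: 22Rv1 human prostate cancer cells growing on impedance electrode plates; hits lower the growth signal relative to DMSO meaning cytotoxicity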
# How it was run: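 Impedance read-out (RT-CES): area under growth curve at 80 h post-dose, loss of signal scored vs DMSO baseline. 22Rv1 cells; 8-pt 1:4 series, top 100 uM final, ≤0.5% DMSO; biological duplicate.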
# [5] = ArunA_CellTiter_hNC: Viability Assessment in the ArunA Biomedical's Oris Neural Crest (hNC) Cell Migration Assay (AID 2283752)
# How it was run: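 Cell titer was measured with the CellTiter Aqueous One reagent after 72 h of chemical dosing. Cells were H9-derived embryonic neural crest stem cells seeded on Matrigel, 60,000 per well, and given 16 h at 37C beforehand.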
# [6] = ArunA_Migration_hNP: ArunA Biomedical's Oris Neuroprogenitor (hNP) Cell Migration Assay (AID 2283754)
# How it was run: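 Human H9-derived hNP1 neuroprogenitors on Matrigel with LIF/bFGF, plated around seeding stoppers for 16 h at 37C; stoppers removed at start of 72 h chemical exposure. Calcein-AM staining, fluorescence 494/517 nm in detection zone; loss-of-signal vs DMSO; cytochalasin D control.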
# [7] = ArunA_Migration_hNC: ArunA Biomedical's Oris Neural Crest (hNC) Cell Migration Assay (AID 2283755)
# How it was run: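 Human H9-derived neural crest stem cells, 60,000/well on Matrigel, 16 h at 37C, then 72 h chemical exposure after seeding-stopper removal. Migration into detection zone read as calcein-AM fluorescence (ex494/em517), relative to DMSO.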
# [8] = ArunA_NOG_NucleusCount: ArunA Biomedical's Neurite Outgrowth (NOG) Assay for Nucleus Count (AID 2283756)
# How it was run: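 Human H9-derived differentiated neurons were exposed for 48 h right after seeding. Hoechst-stained nuclei gated by size and intensity were counted by automated high-content imaging as viable neurons. Loss of signal vs DMSO.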
# [9] = biological target: Luciferin 4-monooxygenase (Photinus pyralis) (UniProt P08659); test: CCTE_Simmons_QuantiLum_inhib_2: CCTE's Firefly Luciferase Inhibition Assay, Simmons Lab (AID 2283767);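 for AC50: potency for inhibitors that lower luciferase luminescence relative to DMSO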
# How it was run: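 Luminescence loss relative to DMSO vehicle defines inhibition; detection reagent containing 150 uM D-luciferin and 147 uM dATP (final, pH 7.8) is injected immediately before each read. Enzyme is preincubated with an 8-point titration (5 nM–87.5 uM final) for 30 min at 37C.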
# [10] = Tanguay_ZF_120hpf_ActivityScore_legacy: (Legacy) Oregon State University Tanguay Lab 120 Hour Post-fertilization zebrafish Assay Score for Activity (AID 2283742);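 for AC50: dechorionated Tropical 5D wild-type zebrafish embryos held singly per well; static exposure from 6 hpf until 120 hpf at 28 °C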
# How it was run: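 Dechorionated Tropical 5D embryos, one per well from 6 hpf, statically exposed to 120 hpf at 28 °C in 0.64% DMSO. Mortality and malformations scored binary by brightfield microscopy; activity score combines 18 endpoints, fitted positively versus DMSO.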
# [11] = ArunA_NOG_NeuriteLength: ArunA Biomedical's Neurite Outgrowth (NOG) Assay for Neurite Length (AID 2283757)
# How it was run: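 Differentiated human H9-derived neurons were exposed for 48 h from seeding, then stained with Hoechst and βIII-tubulin. Automated high-content imaging gave total neurite length per valid neuron, counting processes >10 um. Loss of signal was scored versus DMSO.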
# [12] = ArunA_NOG_NeuritesPerNeuron: ArunA Biomedical's Neurite Outgrowth (NOG) Assay for Neurites Per Neuron (AID 2283758)
# How it was run: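 Differentiated human H9-derived neurons exposed to chemicals for 48 h from seeding, then stained with Hoechst and βIII-tubulin/DyLight 488. Automated imaging counted neurites (processes >10 um) per valid neuron; loss of signal versus DMSO scored.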
# [13] = test system: Thyroperoxidase (TPO), gene 445522; test: CCTE_Simmons_GUA_TPO: CCTE's Guaiacol Assay for Thyroperoxidase (TPO) Inhibition, Simmons Lab (AID 2283750)
# How it was run: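 Porcine thyroid microsomes (25 ug) in 200mM potassium phosphate, preincubated 30 s at 37C with compound (8 concentrations, 5 nM–87.5 uM) and 35mM guaiacol; 1mM H2O2 starts reaction. Absorbance change at 450nm over first 80 s; loss of signal versus DMSO, three replicates.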
# Sequence of Luciferin 4-monooxygenase (Photinus pyralis) (P08659 whole entry, looked up): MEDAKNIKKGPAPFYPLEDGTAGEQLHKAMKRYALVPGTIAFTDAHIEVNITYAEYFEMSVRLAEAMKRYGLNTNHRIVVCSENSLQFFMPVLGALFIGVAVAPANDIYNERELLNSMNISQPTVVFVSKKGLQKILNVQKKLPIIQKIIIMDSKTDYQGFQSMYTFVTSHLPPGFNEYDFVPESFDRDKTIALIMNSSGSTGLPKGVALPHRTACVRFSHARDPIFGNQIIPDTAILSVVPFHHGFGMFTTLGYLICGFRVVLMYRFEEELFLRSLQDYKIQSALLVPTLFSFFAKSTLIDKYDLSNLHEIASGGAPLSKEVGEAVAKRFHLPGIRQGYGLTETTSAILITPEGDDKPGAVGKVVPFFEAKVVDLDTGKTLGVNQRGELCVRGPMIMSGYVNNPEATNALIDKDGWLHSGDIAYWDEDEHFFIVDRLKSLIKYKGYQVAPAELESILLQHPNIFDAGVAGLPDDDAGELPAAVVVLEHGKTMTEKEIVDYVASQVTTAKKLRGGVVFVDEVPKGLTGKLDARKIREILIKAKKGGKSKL
smiles,measurement,setting,value
CCc1ccc(CCOc2ccc(CC3SC(=O)NC3=O)cc2)nc1 (centres undefined),AC50,[1],72.1 µM (active)
same,AC50,[2],88.9 µM (active)
same,AC50,[3],50 µM (active)
same,AC50,[4],26.5 µM (active)
CCCCCCCCCCCCc1ccccc1S(=O)(=O)O,AC50,[1],0.00695 µM (active)
same,outcome,[2],inactive
same,outcome,[5],inactive
same,outcome,[6],inactive
same,outcome,[7],inactive
same,outcome,[8],inactive
same,outcome,[9],inactive
same,outcome,[3],inactive
same,outcome,[4],inactive
CC(C)(C)c1cccc(C(C)(C)C)c1O,outcome,[10],inactive
same,outcome,[9],inactive
same,outcome,[3],inactive
same,outcome,[4],inactive
O=C(O)Cc1cc(I)c(Oc2cc(I)c(O)c(I)c2)c(I)c1,outcome,[1],inactive
same,outcome,[2],inactive
same,AC50,[10],3.08 µM (active)
same,outcome,[5],inactive
same,outcome,[7],inactive
same,outcome,[8],inactive
same,outcome,[11],inactive
same,outcome,[12],inactive
same,AC50,[3],51.7 µM (active)
same,AC50,[4],46.6 µM (active)
c1ccc2cc3c(ccc4ccccc43)cc2c1,outcome,[10],inactive
same,AC50,[9],17.3 µM (active)
CC#C[C@]1(O)CC[C@H]2[C@@H]3CCC4=CC(=O)CCC4=C3[C@@H](c3ccc(N(C)C)cc3)C[C@@]21C,AC50,[10],27.9 µM (active)
same,outcome,[9],inactive
same,AC50,[3],28.1 µM (active)
same,AC50,[4],25.2 µM (active)
CC(C)(C)c1ccc(O)c(C(C)(C)C)c1,AC50,[10],0.00448 µM (active)
same,outcome,[9],inactive
same,AC50,[3],17.4 µM (active)
same,AC50,[4],21 µM (active)
O=c1c(-c2ccc(O)cc2)coc2cc(O)ccc12,outcome,[10],inactive
same,AC50,[9],8.1 µM (active)
same,outcome,[3],inactive
same,outcome,[4],inactive
CC(=O)CC(C)(C)O,outcome,[10],inactive
same,outcome,[3],inactive
same,outcome,[4],inactive
NC(=O)N1C(=O)C(C(=O)c2cc(Cl)cs2)c2cc(F)c(Cl)cc21 (centres undefined),AC50,[10],2.88 µM (active)
same,outcome,[3],inactive
same,outcome,[4],inactive
O=C(O)c1ccccc1C(c1ccc(O)cc1)c1ccc(O)cc1,outcome,[10],inactive
same,AC50,[13],118 µM (active)
same,AC50,[9],15.3 µM (active)
same,outcome,[3],inactive
same,outcome,[4],inactive
N#C[C@@H]1CC(F)(F)CN1C(=O)CNC1CC2CCC(C1)N2c1ncccn1 (some centres undefined),outcome,[1],inactive
same,outcome,[2],inactive
same,outcome,[9],inactive
same,outcome,[4],inactive
CCCCCCCC(=O)O,outcome,[10],inactive
same,outcome,[3],inactive
same,outcome,[4],inactive
COc1ccc([N+](=O)[O-])cc1N,outcome,[1],inactive
same,outcome,[2],inactive
same,outcome,[9],inactive
same,outcome,[3],inactive
same,AC50,[4],27.3 µM (active)
CC(C)CCCCCCOC(=O)CCCCC(=O)OCCCCCCC(C)C,outcome,[10],inactive
same,outcome,[3],inactive
same,outcome,[4],inactive
OC1CCC(C2CCCCC2)CC1 (centres undefined),outcome,[10],inactive
same,AC50,[3],81.3 µM (active)
same,AC50,[4],50 µM (active)
C#C[C@]1(O)CC[C@H]2[C@@H]3CCC4=CC(=O)CC[C@@H]4[C@H]3CC[C@@]21C,AC50,[1],74.6 µM (active)
same,AC50,[2],79.8 µM (active)
C[C@@H]1C[C@H]2[C@@H]3CCC4=CC(=O)C=C[C@]4(C)[C@@]3(F)[C@@H](O)C[C@]2(C)[C@@]1(O)C(=O)COP(=O)(O)O,outcome,[1],inactive
same,outcome,[2],inactive
same,outcome,[4],inactive
CC(C)(C)c1cc(C(C)(C)C)c(O)c(C(C)(C)C)c1,outcome,[10],inactive
same,outcome,[9],inactive
Cc1cc(CCN2CCN(c3nsc4ccccc34)CC2)cc2c1NC(=O)CC2(C)C,AC50,[1],5 µM (active)
same,AC50,[2],8.41 µM (active)
same,AC50,[3],9.03 µM (active)
same,AC50,[4],21.4 µM (active)
CN1CCC[C@H]1c1cccnc1,outcome,[1],inactive
same,outcome,[2],inactive
same,outcome,[10],inactive
same,outcome,[3],inactive
same,outcome,[4],inactive
CCN(CC)CCNc1ccc(CNC=O)c2sc3ccc(OC)cc3c(=O)c12,AC50,[1],7.85 µM (active)
same,AC50,[2],2.53 µM (active)
same,outcome,[10],inactive
same,outcome,[9],inactive
same,AC50,[3],7.1 µM (active)
same,AC50,[4],5.35 µM (active)
CC(O)CO (centres undefined),AC50,[2],675000 µM (active)
same,outcome,[3],inactive
same,AC50,[4],11.9 µM (active)
c1ccc2c(c1)ccc1ccccc12,AC50,[1],88.8 µM (active)
same,AC50,[2],80.3 µM (active)
same,AC50,[3],50 µM (active)
same,AC50,[4],50 µM (active)
CN1CCN(c2ccccc2/C=C2\SCCN(c3ccc(Cl)c(Cl)c3)C2=O)CC1,AC50,[1],6.56 µM (active)
same,AC50,[2],7.81 µM (active)
same,outcome,[9],inactive
same,AC50,[3],66.3 µM (active)
same,AC50,[4],66.9 µM (active)
CC(C)(C)CC(C)(C)c1ccc(O)c(-n2nc3ccccc3n2)c1,outcome,[10],inactive
same,AC50,[3],90.1 µM (active)
same,AC50,[4],82.8 µM (active)
CC1=C(/C=C/C(C)=C/C=C/C(C)=C/C(=O)O)C(C)(C)CCC1,AC50,[1],0.0785 µM (active)
same,AC50,[2],0.00844 µM (active)
same,AC50,[10],0.34 µM (active)
same,outcome,[9],inactive
same,AC50,[4],78.6 µM (active)
O=C(OCCOCCOC(=O)c1ccccc1)c1ccccc1,outcome,[1],inactive
same,outcome,[2],inactive
same,outcome,[3],inactive
same,outcome,[4],inactive
OCCC(F)(F)C(F)(F)C(F)(F)C(F)(F)C(F)(F)C(F)(F)C(F)(F)C(F)(F)F,outcome,[10],inactive
same,outcome,[3],inactive
same,outcome,[4],inactive
CN(C)C=O,outcome,[1],inactive
same,outcome,[2],inactive
Nc1cccc2c(N)cccc12,outcome,[1],inactive
same,outcome,[2],inactive
same,AC50,[9],10.6 µM (active)
